# In the supplement of paper PMC4466140:
# Tests used:
# Test in all cases: SPOT peptide array binding signal intensity (averaged, normalized) (arbitrary units (background-subtracted, floor 0; scale differs between SH3 domains)); higher = stronger binding of the SH3 domain to the peptide
# AgAbp1 = target: AgAbp1
# Protocol: (§1)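 GST-tagged SH3 domains from S. cerevisiae (Sc), A. gossypii (Ag), C. albicans (Ca) and S. pombe (Sp) were incubated at 10 ug/ml overnight at 4 C on cellulose SPOT membranes carrying 292 synthetic 15-mer peptides mined from the S. cerevisiae proteome (cysteines replaced by serines). Binding was detected with anti-GST antibody, HRP secondary and chemiluminescence, quantified with Genespotter, and reported as normalized spot intensities averaged over biological replicates.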
# AgBbc1 = target: AgBbc1
# Protocol: as §1
# AgBem1-D1 = target: AgBem1-D1
# Protocol: as §1
# AgBzz1-D1 = target: AgBzz1-D1
# Protocol: as §1
# AgBzz1-D2 = target: AgBzz1-D2
# Protocol: as §1
# AgCyk3 = target: AgCyk3
# Protocol: as §1
# AgFus1 = target: AgFus1
# Protocol: as §1
# AgHof1 = target: AgHof1
# Protocol: as §1
# AgHse1 = target: AgHse1
# Protocol: as §1
# AgLsb1 = target: AgLsb1
# Protocol: as §1
# AgLsb4 = target: AgLsb4
# Protocol: as §1
# AgMyo5 = target: AgMyo5
# Protocol: as §1
# AgNbp2 = target: AgNbp2
# Protocol: as §1
# AgRvs167 = target: AgRvs167
# Protocol: as §1
# AgSho1 = target: AgSho1
# Protocol: as §1
# AgSla1-D1-D2 = target: AgSla1-D1-D2
# Protocol: as §1
# AgSla1-D3 = target: AgSla1-D3
# Protocol: as §1
# CaAbp1-D1 = target: CaAbp1-D1
# Protocol: as §1
# CaAbp1-D2 = target: CaAbp1-D2
# Protocol: as §1
# CaBbc1 = target: CaBbc1
# Protocol: as §1
# CaBem1-D1 = target: CaBem1-D1
# Protocol: as §1
# CaBzz1-D1 = target: CaBzz1-D1
# Protocol: as §1
# CaBzz1-D2 = target: CaBzz1-D2
# Protocol: as §1
# CaCyk3 = target: CaCyk3
# Protocol: as §1
# CaFus1 = target: CaFus1
# Protocol: as §1
# CaHof1 = target: CaHof1
# Protocol: as §1
# CaHse1 = target: CaHse1
# Protocol: as §1
# CaLsb1 = target: CaLsb1
# Protocol: as §1
# CaLsb4 = target: CaLsb4
# Protocol: as §1
# CaMyo5 = target: CaMyo5
# Protocol: as §1
# CaNbp2 = target: CaNbp2
# Protocol: as §1
# CaRvs167 = target: CaRvs167
# Protocol: as §1
# CaRvs167-3 = target: CaRvs167-3
# Protocol: as §1
# CaSho1 = target: CaSho1
# Protocol: as §1
# CaSla1-D1-D2 = target: CaSla1-D1-D2
# Protocol: as §1
# CaSla1-D3 = target: CaSla1-D3
# Protocol: as §1
# ScAbp1 = target: ScAbp1
# Protocol: as §1
# ScBbc1 = target: ScBbc1
# Protocol: as §1
# ScBem1-D1 = target: ScBem1-D1
# Protocol: as §1
# ScBzz1-D1 = target: ScBzz1-D1
# Protocol: as §1
# ScBzz1-D2 = target: ScBzz1-D2
# Protocol: as §1
# ScCyk3 = target: ScCyk3
# Protocol: as §1
# ScFus1 = target: ScFus1
# Protocol: as §1
# ScHof1 = target: ScHof1
# Protocol: as §1
# ScHse1 = target: ScHse1
# Protocol: as §1
# ScLsb1 = target: ScLsb1
# Protocol: as §1
# ScLsb2 = target: ScLsb2
# Protocol: as §1
# ScLsb3 = target: ScLsb3
# Protocol: as §1
# ScLsb4 = target: ScLsb4
# Protocol: as §1
# ScMyo3 = target: ScMyo3
# Protocol: as §1
# ScMyo5 = target: ScMyo5
# Protocol: as §1
# ScNbp2 = target: ScNbp2
# Protocol: as §1
# ScPex13 = target: ScPex13
# Protocol: as §1
# ScRvs167 = target: ScRvs167
# Protocol: as §1
# ScSho1 = target: ScSho1
# Protocol: as §1
# ScSla1-D1-D2 = target: ScSla1-D1-D2
# Protocol: as §1
# ScSla1-D3 = target: ScSla1-D3
# Protocol: as §1
# SpAbp1-D1 = target: SpAbp1-D1
# Protocol: as §1
# SpBbc1 = target: SpBbc1
# Protocol: as §1
# SpBzz1-D1 = target: SpBzz1-D1
# Protocol: as §1
binder,measurement,setting,value
KIRRSSLMIPNPQQF,SPOT peptide array binding signal intensity,AgAbp1,26.5
same,SPOT peptide array binding signal intensity,AgBbc1,56.5
same,SPOT peptide array binding signal intensity,AgBem1-D1,234
same,SPOT peptide array binding signal intensity,AgBzz1-D1,18.5
same,SPOT peptide array binding signal intensity,AgBzz1-D2,39
same,SPOT peptide array binding signal intensity,AgCyk3,≤ 0
same,SPOT peptide array binding signal intensity,AgFus1,88
same,SPOT peptide array binding signal intensity,AgHof1,56.8
same,SPOT peptide array binding signal intensity,AgHse1,138
same,SPOT peptide array binding signal intensity,AgLsb1,86.5
same,SPOT peptide array binding signal intensity,AgLsb4,14
same,SPOT peptide array binding signal intensity,AgMyo5,2
same,SPOT peptide array binding signal intensity,AgNbp2,15
same,SPOT peptide array binding signal intensity,AgRvs167,1.67
same,SPOT peptide array binding signal intensity,AgSho1,15.5
same,SPOT peptide array binding signal intensity,AgSla1-D1-D2,186
same,SPOT peptide array binding signal intensity,AgSla1-D3,3.5
same,SPOT peptide array binding signal intensity,CaAbp1-D1,316
same,SPOT peptide array binding signal intensity,CaAbp1-D2,153
same,SPOT peptide array binding signal intensity,CaBbc1,214
same,SPOT peptide array binding signal intensity,CaBem1-D1,65.5
same,SPOT peptide array binding signal intensity,CaBzz1-D1,195
same,SPOT peptide array binding signal intensity,CaBzz1-D2,206
same,SPOT peptide array binding signal intensity,CaCyk3,11
same,SPOT peptide array binding signal intensity,CaFus1,383
same,SPOT peptide array binding signal intensity,CaHof1,1
same,SPOT peptide array binding signal intensity,CaHse1,12.5
same,SPOT peptide array binding signal intensity,CaLsb1,4
same,SPOT peptide array binding signal intensity,CaLsb4,72.5
same,SPOT peptide array binding signal intensity,CaMyo5,20.5
same,SPOT peptide array binding signal intensity,CaNbp2,129
same,SPOT peptide array binding signal intensity,CaRvs167,42.3
same,SPOT peptide array binding signal intensity,CaRvs167-3,7.5
same,SPOT peptide array binding signal intensity,CaSho1,84.5
same,SPOT peptide array binding signal intensity,CaSla1-D1-D2,532
same,SPOT peptide array binding signal intensity,CaSla1-D3,352
same,SPOT peptide array binding signal intensity,ScAbp1,42
same,SPOT peptide array binding signal intensity,ScBbc1,22.2
same,SPOT peptide array binding signal intensity,ScBem1-D1,136
same,SPOT peptide array binding signal intensity,ScBzz1-D1,40
same,SPOT peptide array binding signal intensity,ScBzz1-D2,32
same,SPOT peptide array binding signal intensity,ScCyk3,24
same,SPOT peptide array binding signal intensity,ScFus1,68
same,SPOT peptide array binding signal intensity,ScHof1,≤ 0
same,SPOT peptide array binding signal intensity,ScHse1,388
same,SPOT peptide array binding signal intensity,ScLsb1,20.5
same,SPOT peptide array binding signal intensity,ScLsb2,1.5
same,SPOT peptide array binding signal intensity,ScLsb3,15.5
same,SPOT peptide array binding signal intensity,ScLsb4,≤ 0
same,SPOT peptide array binding signal intensity,ScMyo3,5
same,SPOT peptide array binding signal intensity,ScMyo5,7
same,SPOT peptide array binding signal intensity,ScNbp2,126
same,SPOT peptide array binding signal intensity,ScPex13,46
same,SPOT peptide array binding signal intensity,ScRvs167,40.2
same,SPOT peptide array binding signal intensity,ScSho1,304
same,SPOT peptide array binding signal intensity,ScSla1-D1-D2,526
same,SPOT peptide array binding signal intensity,ScSla1-D3,337
same,SPOT peptide array binding signal intensity,SpAbp1-D1,95
same,SPOT peptide array binding signal intensity,SpBbc1,3.5
same,SPOT peptide array binding signal intensity,SpBzz1-D1,311
